Reference: PubChem BioAssay (Tox21)
Unmarked numbers belong to inactive results. Inconclusive results are not listed. A call without a number means that no potency is given here. The source made the active and inactive calls. Unless noted, calls follow the shape of the dose curve; as a rule, active = well fitted curve in the direction sought with a large enough effect in the repeat runs; inconclusive = weak or mixed curves; inactive = no such curve, though single readings can be large; an effect the other way counts as inactive or inconclusive.

Legend:
[1] = qHTS assay to identify small molecule agonists of H2AX (AID 1224845; active = well fitted activation curve with a large enough effect in the signal ratio in the repeat runs, not every such curve was filed as active; the % refers to the signal ratio)
How it was run: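 Phospho-H2AX Ser139 measured by HTRF (ex 320 nm; em 665 and 620 nm) after 24 hr antibody incubation. Compounds, 15 concentrations, 0.76% DMSO, were applied to CHO-K1 cells for 3hr at 37C before lysis.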

[2] = qHTS assay to identify small molecule agonists of the hypoxia (HIF-1) signaling pathway (AID 1224846; active = well fitted activation curve with a large enough effect in the signal ratio in the repeat runs, not every such curve was filed as active; the % refers to the signal ratio)
How it was run: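 Compounds from the Tox21 10K library, dissolved in DMSO, are tested for induction of a hypoxia response element–controlled beta-lactamase reporter in ME-180 cells. Exposure lasts 17 hrs at 37C after a 5 hr settling period, followed by CCF4-AM FRET substrate.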

[3] = qHTS assay to identify small molecule agonists of H2AX - cell viability counter screen (AID 1224847; calls by dose curve;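 also: wild-type CHO-K1 cells; top concentration of the series differs between compounds; nearly all actives have a fitted effect of over 30% in size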)
How it was run: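 Cells plated first: CHO-K1, 1000 per well in 10% FBS medium, incubated overnight at 37C. Then 15-point compound titration added (final DMSO 0.76%) for 3 hr. Finally CellTiter-Glo added and luminescence read.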

[4] = qHTS RealTime-Glo MT Cell Viability Assay in HepG2 cells - 24 hour (AID 1224867); also: nearly all actives have a fitted effect of over 50% in size
How it was run: (§1)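 HepG2 cells were seeded at 600 cells/well together with NanoLuc luciferase and a cell-permeant prosubstrate, preincubated 5 h at 37 C/5% CO2, then pin-dosed with compounds in DMSO. Nonlytic luminescence from viable cells was read at each time point.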

[5] = qHTS RealTime-Glo MT Cell Viability Assay in HEK293 cells - 32 hour (AID 1224868); also: top concentration of the series differs between compounds; nearly all actives have a fitted effect of over 50% in size
How it was run: (§2)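 HEK293 cells were seeded at 600 cells/well together with NanoLuc luciferase and cell-permeant prosubstrate, preincubated 5 h at 37 C/5% CO2, then given compound in DMSO by pintool. Luminescence from viable-cell prosubstrate reduction was read repeatedly over 40 h.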

[6] = A CellTox Green Cytotoxicity Assay to monitor cytotoxicity in HEK293 cells - 0 hour (AID 1224869); also: nearly all actives have a fitted effect of over 50% in size; also: potency is read from the fitted curve at half-maximal effect
How it was run: (§3)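 Cells (HEK293, 600/well) and dye reagent are dispensed together. After 5 h at 37 C, 23 nL compound is pinned in. Plates stay at 37 C for 40 h with fluorescence read at 0h, 8h, 16h, 24h, 32h and 40h.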

[7] = qHTS RealTime-Glo MT Cell Viability Assay in HepG2 cells - 40 hour (AID 1224870); also: nearly all actives have a fitted effect of over 50% in size
How it was run: (§4)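 Real-time viability: cells seeded at 600 per well together with NanoLuc and cell-permeant prosubstrate, compounds added after 5 h incubation. Luminescence tracked at 0, 8, 16, 24, 32 and 40 h of exposure.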

[8] = A CellTox Green Cytotoxicity Assay to monitor cytotoxicity in HEK293 cells - 40 hour (AID 1224871); also: nearly all actives have a fitted effect of over 45% in size; also: potency is read from the fitted curve at half-maximal effect
How it was run: as §3

[9] = qHTS RealTime-Glo MT Cell Viability Assay in HEK293 cells - 16 hour (AID 1224872)
How it was run: as §2

[10] = qHTS RealTime-Glo MT Cell Viability Assay in HepG2 cells - 8 hour (AID 1224873); also: nearly all actives have a fitted effect of over 55% in size
How it was run: as §4

[11] = qHTS RealTime-Glo MT Cell Viability Assay in HEK293 cells - 40 hour (AID 1224874); settings: RealTime-Glo luminescence; max response: hits give low values; also: nearly all actives have a fitted effect of over 50% in size
How it was run: (§5)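 Real-time viability in HEK293: signal arises when living cells convert a prosubstrate for NanoLuc in the medium, so luminescence tracks viable cell number. Compound (23 nL, DMSO) added 5 h post-seeding; kinetic reads at 0–40 h, 37 C.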

[12] = A CellTox Green Cytotoxicity Assay to monitor cytotoxicity in HepG2 cells - 16 hour (AID 1224876); also: nearly all actives have a fitted effect of over 45% in size; also: potency is read from the fitted curve at half-maximal effect
How it was run: (§6)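 Cells and non-lytic dye reagent are dispensed together (600 HepG2 cells/well) and incubated 5 h before DMSO compound transfer. Kinetic fluorescence is then recorded in the same wells during 40 h at 37 C.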

[13] = qHTS RealTime-Glo MT Cell Viability Assay in HepG2 cells - 32 hour (AID 1224877); also: nearly all actives have a fitted effect of over 55% in size
How it was run: as §1

[14] = A CellTox Green Cytotoxicity Assay to monitor cytotoxicity in HepG2 cells - 24 hour (AID 1224878); also: nearly all actives have a fitted effect of over 45% in size
How it was run: as §6

[15] = A CellTox Green Cytotoxicity Assay to monitor cytotoxicity in HepG2 cells - 40 hour (AID 1224879); also: nearly all actives have a fitted effect of over 40% in size
How it was run: as §6

[16] = qHTS RealTime-Glo MT Cell Viability Assay in HEK293 cells - 0 hour (AID 1224880); also: top concentration of the series differs between compounds; nearly all actives have a fitted effect of over 45% in size
How it was run: as §5

[17] = A CellTox Green Cytotoxicity Assay to monitor cytotoxicity in HEK293 cells - 32 hour (AID 1224881); also: nearly all actives have a fitted effect of over 40% in size; also: potency is read from the fitted curve at half-maximal effect
How it was run: as §3

[18] = A CellTox Green Cytotoxicity Assay to monitor cytotoxicity in HEK293 cells - 24 hour (AID 1224875); also: nearly all actives have a fitted effect of over 45% in size
How it was run: as §3

[19] = qHTS assay to identify small molecule antagonists of the estrogen related receptor (ERR) signaling pathway from Tox21 library (AID 1224848); also: nearly all actives have a fitted effect of over 50% in size
How it was run: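 ERR cell line, 2,000 cells/well. 6 h settle, then compound (DMSO) added; 18 h at 37 C; ONE-Glo luminescence after 30 min RT.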

[20] = qHTS assay to identify small molecule agonists of the estrogen related receptor (ERR) signaling pathway from Tox21 library (AID 1224849; calls by dose curve; also: nearly all actives have a fitted effect of over 15% in size); settings: ERR reporter cell line, ONE-Glo luciferase, 18 h; at 92.4 µM (top of the series) unless noted
How it was run: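 Cells carrying the ERR reporter were plated and allowed to settle for 6 h, exposed to library compounds for 18 h at 37 C, then lysed with ONE-Glo and luminescence measured.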

SMILES	Potency [1]	outcome [2]	Potency [3]	Potency [4]	Potency [5]	Potency [6]	Potency [7]	Potency [8]	Potency [9]	Potency [10]	max response [11] [%]	Potency [12]	Potency [13]	Potency [14]	Potency [15]	Potency [16]	Potency [17]	Potency [18]	Potency [19]	activity change, positive = activation [20]
Cc1cccc(C)c1NC(=O)c1cc(S(N)(=O)=O)c(Cl)cc1O	inactive	inactive	inactive	inactive	inactive	inactive	inactive	inactive	inactive	inactive	1.94	inactive	inactive	inactive	inactive	inactive	inactive	–	–	–
CCOC(=O)N1CCC(Nc2ccc(Cl)cc2N)CC1	inactive	inactive	inactive	inactive	inactive	inactive	inactive	inactive	inactive	inactive	-19	inactive	–	inactive	inactive	inactive	inactive	inactive	–	–
CC(C)C1CCC(C(=O)N[C@H](Cc2ccccc2)C(=O)O)CC1 (some centres not stated)	inactive	inactive	inactive	inactive	inactive	inactive	inactive	inactive	–	inactive	3	inactive	inactive	inactive	inactive	inactive	inactive	inactive	–	–
C/C(C=O)=C\c1ccccc1	inactive	inactive	inactive	inactive	inactive	inactive	inactive	inactive	inactive	inactive	0.492	inactive	–	inactive	inactive	inactive	–	inactive	–	–
COC(=O)CC(C(C)=O)C(=O)OC (configuration not stated)	inactive	inactive	inactive	inactive	inactive	inactive	inactive	inactive	inactive	inactive	9.23	inactive	–	inactive	–	inactive	inactive	inactive	–	–
COC(CC(C)CCCC(C)(C)O)OC (configuration not stated)	inactive	inactive	inactive	inactive	inactive	inactive	inactive	inactive	–	inactive	1.35	inactive	inactive	inactive	–	inactive	inactive	inactive	–	–
CC1CCCC(=O)C1=O (configuration not stated)	inactive	inactive	inactive	inactive	inactive	inactive	inactive	inactive	inactive	inactive	4.99	inactive	–	–	–	inactive	inactive	inactive	–	–
NC(=O)c1ccccc1[N+](=O)[O-]	inactive	inactive	inactive	inactive	inactive	inactive	inactive	inactive	inactive	inactive	13.7	inactive	–	inactive	–	inactive	1.78 µM (active)	inactive	–	–
CC(=O)OCCC1CCCCC1	inactive	inactive	inactive	inactive	inactive	inactive	inactive	inactive	inactive	inactive	6.39	–	inactive	–	–	inactive	inactive	inactive	–	–
CC(C)(O)c1coc(S(=O)(=O)NC(=O)Nc2c3c(cc4c2CCC4)CCC3)c1	inactive	inactive	inactive	inactive	inactive	inactive	inactive	inactive	inactive	inactive	21.1	–	inactive	–	–	inactive	inactive	–	–	–
CC(C)OC(=O)c1ccccc1C(=O)OC(C)C	inactive	inactive	inactive	inactive	inactive	inactive	inactive	inactive	–	inactive	-14	inactive	inactive	inactive	inactive	inactive	inactive	inactive	–	–
CCCCOCCOC(=O)c1cccnc1	inactive	inactive	inactive	inactive	inactive	inactive	inactive	inactive	inactive	inactive	0.954	inactive	–	inactive	–	inactive	inactive	inactive	–	–
O=C(c1ccccc1)C1CCC1	inactive	inactive	inactive	inactive	inactive	38.9 µM (active)	inactive	24.5 µM (active)	inactive	inactive	13.2	38.9 µM (active)	–	–	–	inactive	24.5 µM (active)	–	–	–
CCC(C)(C)C(=O)O	inactive	inactive	inactive	inactive	inactive	inactive	inactive	inactive	–	inactive	-0.784	inactive	inactive	inactive	inactive	inactive	inactive	inactive	–	–
CC[C@@H](CO)NCCN[C@@H](CC)CO	inactive	–	inactive	inactive	inactive	inactive	inactive	inactive	inactive	inactive	5.04	inactive	inactive	inactive	inactive	inactive	inactive	inactive	inactive	0.599% [at 42.5 µM]
